Data as given in the supplement of paper PMC13380429.

System: Vero E6 infected with SARS-CoV-2
Experiment: inhibition of SARS-CoV-2 cytopathic effect; higher = more antiviral protection, active = above 15
Details: 48 h

Measured: inhibition of SARS-CoV-2 cytopathic effect

O=C(O)c1ccc2nc(-c3cc(Cl)cc(Cl)c3)oc2c1 [tafamidis-meglumine]
inactive: 1 nM -0.14% | 8.33 nM -0.38% | 100 nM -1.04% | 833.33 nM 1.34% | 10000 nM 0.08%

Cc1oc(=O)oc1COC(=O)C1=C([C@H]2CCCO2)S[C@@H]2[C@@H]([C@@H](C)O)C(=O)N12 [faropenem-medoxomil]
inactive: 1 nM 2.73% | 8.33 nM -1.09% | 100 nM -0.59% | 833.33 nM 2.96% | 10000 nM 1.04%

O=C(O)[C@H]1O[C@@H](Oc2cc3oc(-c4ccccc4)cc(=O)c3c(O)c2O)[C@H](O)[C@@H](O)[C@@H]1O [baicalin]
inactive: 1 nM 2.44% | 8.33 nM -0.79% | 100 nM -1.89% | 833.33 nM -5.03% | 10000 nM 2.97%

OCc1cc(C(O)CNCCCCCCOCCCCc2ccccc2)ccc1O (stereo not given) [salmeterol]
inactive: 1 nM 0.19% | 8.33 nM 2.26% | 100 nM 10.4% | 833.33 nM 1.95% | 10000 nM -1.77%

CC(=O)N1CCN(C)CC1 [1-acetyl-4-methylpiperazine]
inactive: 1 nM 4.74% | 8.33 nM 3.75% | 100 nM 3.95% | 833.33 nM 4.36% | 10000 nM -0.21%

CNS(=O)(=O)Nc1nccc(Cc2c(C)c3ccc(Oc4ncccn4)cc3oc2=O)c1F
inactive: 1 nM -0.25% | 8.33 nM -3.18% | 100 nM -10.4% | 833.33 nM -17.5% | 10000 nM -15.7%

Nc1nc(NC2CC2)c2ncn([C@H]3C=C[C@@H](CO)C3)c2n1
inactive: 1 nM -0.53% | 8.33 nM -0.06% | 100 nM 0.24% | 833.33 nM 0.84% | 10000 nM 0.33%

CCCCCCOC(=O)NC(=N)c1ccc(NCc2nc3cc(C(=O)N(CCC(=O)OCC)c4ccccn4)ccc3n2C)cc1 [dabigatran-etexilate]
inactive: 1 nM 1% | 8.33 nM 2.6% | 100 nM 1.5% | 833.33 nM 1.44% | 10000 nM -2.8%

COc1ccc(N(C(=O)Oc2c(C)cccc2C)c2ccnc(Nc3ccc(N4CCN(C)CC4)cc3)n2)c(OC)c1
inactive: 1 nM 0.25% | 8.33 nM 1.54% | 100 nM 0.43% | 833.33 nM 0.02% | 10000 nM -1.27%

CCCCNc1c(C(=O)OCC)c(C)nc2c1cnn2CC [tracazolate]
inactive: 1 nM -0.41% | 8.33 nM 1.49% | 100 nM -0.22% | 833.33 nM -2.81% | 10000 nM -1.99%

COc1ccc2c(C(=S)N(C)CC(=O)O)cccc2c1C(F)(F)F [tolrestat]
inactive: 1 nM 0.38% | 8.33 nM -0.6% | 100 nM -3.79% | 833.33 nM -3.61% | 10000 nM -5.09%

CC1(C)CC(=O)C(C2C3=C(CC(C)(C)CC3=O)Oc3ccccc32)C(=O)C1 (stereo not given)
inactive: 1 nM -0.63% | 8.33 nM 0.77% | 100 nM -0.14% | 833.33 nM 1.93% | 10000 nM -2.4%

COc1ccc2cc1Oc1cc3c(cc1OC)CC[N+](C)(C)[C@H]3Cc1ccc(cc1)Oc1c(OC)c(OC)cc3c1[C@@H](C2)[N+](C)(C)CC3 [metocurine]
inactive: 1 nM -0.82% | 8.33 nM 0.93% | 100 nM 1.08% | 833.33 nM -3.28% | 10000 nM -0.33%

Cn1ncnc1COc1nn2c(-c3cc(F)ccc3F)nnc2cc1C(C)(C)C
inactive: 1 nM 3.33% | 8.33 nM 3.4% | 100 nM 3.15% | 833.33 nM 1.53% | 10000 nM 0.81%

C#C[C@]1(O)CC[C@H]2[C@@H]3CCc4cc(O)ccc4[C@H]3CC[C@@]21C
inactive: 1 nM 0.97% | 8.33 nM 0.51% | 100 nM 6.67% | 833.33 nM 3.6% | 10000 nM 7.74%

COC(=O)c1cc(OC)c2c(c1-c1c(CO)cc(OC)c3c1OCO3)OCO2 [bicyclol]
inactive: 1 nM -2.07% | 8.33 nM 1.38% | 100 nM -0.88% | 833.33 nM -0.4% | 10000 nM -3.03%

CCC(CC)O[C@@H]1C=C(C(=O)O)C[C@H](N)[C@H]1NC(C)=O [oseltamivir-carboxylate]
inactive: 1 nM -1.71% | 8.33 nM 0.87% | 100 nM 0.49% | 833.33 nM 1.32% | 10000 nM -0.82%

CC1(COc2ccc(CC3SC(=O)NC3=O)cc2)CCCCC1 (stereo not given) [ciglitazone]
inactive: 1 nM -1.15% | 8.33 nM -3.35% | 100 nM -1.82% | 833.33 nM 3.16% | 10000 nM 4.02%

Clc1ccc(CSC(Cn2ccnc2)c2ccc(Cl)cc2Cl)cc1 (stereo not given) [sulconazole]
inactive: 1 nM -1.13% | 8.33 nM 2.09% | 100 nM 0.76% | 833.33 nM -1.38% | 10000 nM -0.46%

O=C1CN=C(c2cccc(Br)c2)c2oc3ccccc3c2N1
inactive: 1 nM -2.75% | 8.33 nM -1.3% | 100 nM -1.9% | 833.33 nM 0.38% | 10000 nM 0.75%

NC(=S)N/N=C/c1ccncc1 [perchlozone]
inactive: 1 nM 2.2% | 8.33 nM 1.74% | 100 nM 0.96% | 833.33 nM 2.38% | 10000 nM 3.63%

O=C1NC(=O)/C(=C/c2cccc(C(F)(F)F)c2)S1
inactive: 1 nM 0.25% | 8.33 nM 2.25% | 100 nM 1.98% | 833.33 nM -0.59% | 10000 nM -1.22%

CO/N=C(\C(=O)N[C@@H]1C(=O)N2C(C(=O)O)=C(COC(N)=O)CS[C@H]12)c1ccco1
inactive: 1 nM -0.51% | 8.33 nM 1.54% | 100 nM 0.59% | 833.33 nM 0.24% | 10000 nM -0.24%

CN[C@@H]1[C@H](O[C@H]2[C@H](O[C@H]3[C@H](O)[C@@H](O)[C@H](NC(=N)N)[C@@H](O)[C@@H]3NC(=N)N)O[C@@H](C)[C@]2(O)CO)O[C@@H](CO)[C@H](O)[C@H]1O [dihydrostreptomycin]
inactive: 1 nM 0.2% | 8.33 nM -0.04% | 100 nM -0.21% | 833.33 nM 0.85% | 10000 nM -0.41%

N#Cc1cnc2cnc(NCc3cccnc3)cc2c1Nc1ccc(F)c(Cl)c1
inactive: 1 nM 0.87% | 8.33 nM 1.05% | 100 nM 2.35% | 833.33 nM -1.3% | 10000 nM -8.45%

Nc1nc2cc(-c3ccc4ncc(C(=O)N5CCOCC5)n4c3)ccc2o1
inactive: 1 nM 0.78% | 8.33 nM 5.87% | 100 nM 4.68% | 833.33 nM 3.05% | 10000 nM -2.33%

COc1cccc2c1c(O)c(C(=O)N(C)c1ccc(C(F)(F)F)cc1)c(=O)n2C [tasquinimod]
inactive: 1 nM 1.2% | 8.33 nM 3.29% | 100 nM 1.4% | 833.33 nM 1.35% | 10000 nM 1.05%

Nc1nccs1 [aminothiazole]
inactive: 1 nM -0.84% | 8.33 nM 1.04% | 100 nM 0.28% | 833.33 nM 2.14% | 10000 nM 1.48%

CN(C(=O)/C=C/c1ccoc1)[C@@H]1CC[C@@]2(O)[C@H]3Cc4ccc(O)c5c4[C@@]2(CCN3CC2CC2)[C@H]1O5 [nalfurafine]
inactive: 1 nM -5.32% | 8.33 nM -1.02% | 100 nM 0.43% | 833.33 nM -2.31% | 10000 nM -1.57%

Cl/C=C\C[N+]12CN3CN(CN(C3)C1)C2 [1-((Z)-3-chloroallyl)-1,3,5,7-tetraazaadamantan-1-ium]
inactive: 1 nM 0% | 8.33 nM 0.47% | 100 nM -0.23% | 833.33 nM 2.67% | 10000 nM 5.36%

O=C(Nc1ccc([N+](=O)[O-])cc1O)Nc1ccccc1Br
inactive: 1 nM 0.2% | 8.33 nM -0.25% | 100 nM -0.6% | 833.33 nM 0.15% | 10000 nM -2.06%

C=CCNc1nc(NCC=C)nc(N2CCN(C(c3ccc(F)cc3)c3ccc(F)cc3)CC2)n1 [almitrine]
inactive: 1 nM -6.44% | 8.33 nM -3.95% | 100 nM -7.43% | 833.33 nM -4.59% | 10000 nM -8.59%

CC(C)[C@H](N)C(=O)OCC(CO)OCn1cnc2c(=O)nc(N)[nH]c21 (mixture of isomers) [valganciclovir]
inactive: 1 nM 6.98% | 8.33 nM 8.27% | 100 nM 4.51% | 833.33 nM 8.72% | 10000 nM 1.96%

CCc1cccc(N(C)C(=N)Nc2cccc3ccccc23)c1 [aptiganel]
inactive: 1 nM 1.52% | 8.33 nM 1.91% | 100 nM 1.39% | 833.33 nM -2.33% | 10000 nM -4.82%

COc1cc(N2CCC(O)CC2)ccc1Nc1cc(Nc2ccccc2S(=O)(=O)C(C)C)c2cc[nH]c2n1
inactive: 1 nM 5.38% | 8.33 nM 3.7% | 100 nM -1.89% | 833.33 nM 0.98% | 10000 nM -7.51%

CCn1c(=O)[nH]c2ccccc21
inactive: 1 nM -3.62% | 8.33 nM -3.46% | 100 nM -3.83% | 833.33 nM -3.63% | 10000 nM -3.51%

CN(C)[C@@H]1C(O)=C(C(N)=O)C(=O)[C@@]2(O)C(O)=C3C(=O)c4c(O)cccc4[C@@](C)(O)[C@H]3[C@H](O)[C@@H]12 [oxytetracycline]
inactive: 1 nM -0.32% | 8.33 nM -3.1% | 100 nM -1.01% | 833.33 nM -0.96% | 10000 nM -0.98%

CC1=C(CC(=O)O)c2cc(F)ccc2/C1=C\c1ccc(S(C)(=O)=O)cc1 [exisulind]
inactive: 1 nM -5.21% | 8.33 nM -2.14% | 100 nM -3.65% | 833.33 nM 0.09% | 10000 nM -2.3%
